# Data reported in PubChem BioAssay (NCATS).
# A number with no mark means an inactive call. Results filed as inconclusive are left out. A call without a number means that no potency is given here. Active and inactive are the calls of the source. Calls follow the shape of the dose curve; as a rule, active = well fitted curve in the direction sought with a large enough effect; inconclusive = small, poorly fitted or top-dose-only effect, or another doubt; inactive = no such curve, though single readings can be large; an effect the other way counts as inactive or inconclusive. Where a SMILES comes first, the peptide text is derived from it. The star is where a group is joined. Cbz = O=C(OCc1ccccc1)*; CH2F = FC*
# Key:
# [1] = biological target: Glutathione peroxidase 1 (Homo sapiens) (UniProt P07203); experiment: Primary qHTS Assay for Inhibitors of Recombinant Selenoprotein Glutathione Peroxidase 1 (GPX1) (AID 1845191); also: nearly all actives have a fitted effect of over 65% in size
# Sequence of Glutathione peroxidase 1 (Homo sapiens) (P07203 whole entry, looked up): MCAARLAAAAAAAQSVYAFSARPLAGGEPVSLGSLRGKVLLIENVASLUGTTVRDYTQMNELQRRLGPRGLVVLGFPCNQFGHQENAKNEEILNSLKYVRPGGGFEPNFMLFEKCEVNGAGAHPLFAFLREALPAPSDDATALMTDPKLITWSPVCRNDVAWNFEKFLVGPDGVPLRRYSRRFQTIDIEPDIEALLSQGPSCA
# How it was run: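 NADPH consumption tracked by fluorescence at 340/450 nm between t=0 and t=15 min, room temperature. Final mix: 10 nM GPX1, 100 nM glutathione reductase, 1 mM GSH, 0.5 mM NADPH, 0.5 mM cumene hydroperoxide, 0.01% BSA; 30 min compound–enzyme preincubation.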
# [2] = biological target: Phospholipid hydroperoxide glutathione peroxidase GPX4 (Homo sapiens) (UniProt P36969); experiment: Primary qHTS Assay for Inhibitors of Recombinant Selenoprotein Glutathione Peroxidase 4 (GPX4) (AID 1845192); also: nearly all actives have a fitted effect of over 65% in size; as to activity change, negative = inhibition: series mostly up to about 50 µM
# Sequence of Phospholipid hydroperoxide glutathione peroxidase GPX4 (Homo sapiens) (P36969 whole entry, looked up): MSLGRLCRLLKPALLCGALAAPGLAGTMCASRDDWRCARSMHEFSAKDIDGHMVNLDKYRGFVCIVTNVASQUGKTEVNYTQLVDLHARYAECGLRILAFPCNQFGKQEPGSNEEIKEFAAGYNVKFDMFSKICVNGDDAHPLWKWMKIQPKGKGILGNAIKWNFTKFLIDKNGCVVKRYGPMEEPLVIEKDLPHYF
# How it was run: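 NADPH consumption followed by fluorescence at 340/450 nm, t=0 and after 15 min at room temperature. Reaction started with cumene hydroperoxide (0.5 mM final) after 30 min compound–GPX4 preincubation; final 200 nM GPX4, 100 nM GR, 1 mM GSH, 0.5 mM NADPH.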
# [3] = biological target: Luciferin 4-monooxygenase (Photinus pyralis) (UniProt P08659); experiment: Primary firefly luciferase (FLuc) qHTS assay for identification of artifact compounds. (AID 1845220); also: nearly all actives have a fitted effect of over 60% in size; as to activity change, negative = inhibition: series mostly up to about 54 µM
# How it was run: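 Cell-free, 1536-well qHTS. Buffer pH 7.6 with 0.01% Tween-20 and 0.05% BSA; 10 uM D-luciferin, 10 uM ATP; 10 nM P. pyralis luciferase; luminescence after 5 min.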
# [4] = Primary fluorescence-based thiol-reactive (MSTI) qHTS assay for identification of artifact compounds. (AID 1845221); also: nearly all actives have a fitted effect of over 65% in size; also: potency is read from the fitted curve at half-maximal effect;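 as to activity change, negative = thiol reactive: series mostly up to about 54 µM; thiol-reactive compounds lower the probe fluorescence signal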
# How it was run: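 One-hour, room-temperature, dark incubation of compound with 4 uM MSTI in PBS (pH 7.4, 2% DMSO) precedes a fluorescence read at 525 nm excitation, 598 nm emission; Hill-equation fitting yields concentration-response values.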
# [5] = test system: Nanoluciferase (engineered Oplophorus gracilirostris luciferase); experiment: Primary Nanoluciferase (NLuc) qHTS assay for identification of artifact compounds. (AID 1845222); also: series mostly up to about 54 µM
# How it was run: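 Compounds are pinned into diluted (1:55) conditioned medium of NLuc-expressing S16 cells and held 15 min at room temperature protected from light. Nano-Glo substrate follows, and luminescence is read 5 min later.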
Compound,Potency [1],Potency [2],Potency [3],Potency [4],Potency [5],"activity change, negative = inhibition [3]","activity change, negative = thiol reactive [4]","activity, negative = inhibition [5]",outcome [3]
COC(=O)c1c(CC=C(C)C)c(OC2OC(CO)C(O)C(O)C2O)c2ccccc2c1OC1OC(CO)C(O)C(O)C1O (stereo not given),inactive,inactive,inactive,inactive,inactive,,,,
COC(=O)CC[C@H](NC(=O)[C@H](CC(C)C)NC(=O)OCc1ccccc1)C(=O)N[C@@H](Cc1cnc[nH]1)C(=O)N[C@@H](CC(=O)OC)C(=O)CF (Cbz-LE(OMe)HD(OMe)-CH2F),inactive,inactive,,,,1.89% [at 11.6 µM],12.6% [at 11.5 µM],2.59% [at 11.6 µM],
C/C=C1\[C@H](O[C@@H]2O[C@H](CO)[C@@H](O)[C@H](O)[C@H]2O)OC=C(C(=O)OCCc2ccc(O)cc2)[C@H]1CC(=O)OCCc1ccc(O)cc1,inactive,inactive,inactive,inactive,inactive,,,,
C=C1CCC2C(C)(C)CC(O)CC2(C)C1CCC(C)CC(=O)O (stereo not given),inactive,inactive,inactive,18.5 µM (active),inactive,,,,
CC1(C)CC[C@]2(C(=O)O[C@@H]3O[C@H](CO[C@@H]4O[C@H](CO)[C@@H](O)[C@H](O)[C@H]4O)[C@@H](O)[C@H](O[C@@H]4O[C@H](CO)[C@@H](O)[C@H](O)[C@H]4O)[C@H]3O)CC[C@]3(C)C(=CCC4[C@@]5(C)CC[C@H](O[C@@H]6OC[C@@H](O)[C@H](O)[C@H]6O)[C@@](C)(C(=O)O)C5CC[C@]43C)[C@@H]2C1 (stereo not given in full),inactive,inactive,,,,,183% [at 11.5 µM],1.63% [at 11.6 µM],inactive [at 11.6 µM]
C/C=C/C=C/[C@@H]1O[C@](O)([C@H](CC)C(=O)NC/C=C/C=C(\C)[C@@H](OC)[C@@H](C)[C@@H]2O[C@H](/C=C/C=C/C=C(\C)C(=O)c3c(O)ccn(C)c3=O)[C@H](O)[C@@H]2O)[C@H](O)[C@H](O)C1(C)C,inactive,inactive,,,,,94.3% [at 11.5 µM],-0.199% [at 11.6 µM],inactive [at 11.6 µM]
C/C=C1/CC2C(=O)Nc3cc(O)c(OC)cc3C(=O)N2C1 (stereo not given),inactive,inactive,inactive,13.1 µM (active),inactive,,,,
C[C@@H]1C[C@H]2OC(=O)[C@@]3(C)CCC[C@](C)(C23)[C@@]1(O)CCC1=CC(=O)OC1O (stereo not given in full),inactive,inactive,inactive,3.29 µM (active),inactive,,,,
CC(C)NC(=O)c1ccc(C#Cc2ccncc2)cn1,inactive,inactive,inactive,inactive,inactive,,,,
CC(C)=CCC[C@](C)(O[C@@H]1O[C@H](CO[C@@H]2O[C@@H](CO)[C@H](O)[C@H]2O)[C@@H](O)[C@H](O)[C@H]1O)[C@H]1CC[C@]2(C)[C@@H]1[C@H](O)C[C@@H]1[C@@]3(C)CC[C@H](O[C@@H]4O[C@H](CO)[C@@H](O)[C@H](O)[C@H]4O[C@@H]4O[C@H](CO)[C@@H](O)[C@H](O)[C@H]4O)C(C)(C)[C@@H]3CC[C@]12C,inactive,inactive,inactive,inactive,inactive,,,,
C=C(C(=O)O)[C@@H]1CC[C@H](C)[C@@H]2CC(=O)C(C)=C2C1,inactive,inactive,inactive,21.2 µM (active),inactive,,,,
COC1CC(O[C@H]2CC[C@@]3(C)C(=CC[C@]4(O)C3[C@H](O)[C@@H](O)[C@]3(C)[C@@H]([C@H](C)O)CC[C@@]34O)C2)OC(C)C1OC1CC(OC)C(OC2CC(OC)C(OC3OC(C)C(OC4OC(CO)C(O)C(O)C4O)C(OC)C3O)C(C)O2)C(C)O1 (stereo not given in full),inactive,inactive,,,,1.06% [at 11.6 µM],43.2% [at 11.5 µM],0% [at 11.6 µM],
CC1(C)CC[C@]2(C(=O)O[C@@H]3O[C@H](CO[C@@H]4O[C@H](CO[C@@H]5O[C@H](CO)[C@H](O)[C@H](O)[C@H]5O)[C@@H](O)[C@H](O)[C@H]4O)[C@@H](O)[C@H](O[C@@H]4O[C@H](CO)[C@@H](O)[C@H](O)[C@H]4O)[C@H]3O)[C@H](O)C[C@]3(C)C(=CCC4[C@@]5(C)CC[C@H](O[C@@H]6OC[C@@H](O)[C@H](O)[C@H]6O)[C@@](C)(C(=O)O)C5CC[C@]43C)[C@@H]2C1 (stereo not given in full),inactive,inactive,,,,,27.9% [at 11.5 µM],-3.7% [at 11.6 µM],inactive [at 11.6 µM]
Cc1cc(C(=O)N2Cc3cnn(C)c3Nc3ccccc32)ccc1CNC(=O)N1CCN(Cc2cc(O)cc(O)c2)CC1,inactive,inactive,inactive,inactive,inactive,,,,
Cc1cc(OCCN2CCOCC2)nn1-c1ccc2ccccc2c1,inactive,inactive,inactive,inactive,inactive,,,,
C/C=C/C=C/C1=C2C(=O)C3(C)C4C(C(=O)CC(O)/C=C/C)=C(O1)C1(C)C2C2(C)OC1(O)C4(C)OC23O (stereo not given),inactive,inactive,inactive,5.82 µM (active),inactive,,,,
CC1(C)CC[C@]2(C(=O)O[C@@H]3O[C@H](CO)[C@@H](O)[C@H](O)[C@H]3O)CC[C@]3(C)C(=CCC4[C@@]5(C)CC[C@H](OC6OC(C(=O)O)C(OC7OC(CO)C(O)C(O)C7O)C(O)C6O)C(C)(C)C5CC[C@]43C)C2C1 (stereo not given in full),inactive,inactive,,,,-0.627% [at 11.6 µM],280% [at 11.5 µM],0% [at 11.6 µM],
Cc1onc(-c2c(Cl)cccc2Cl)c1CC(=O)NCc1ccc(OCC(F)(F)F)nc1,inactive,inactive,inactive,inactive,inactive,,,,
CC1CCC2C(C)(C)[C@H](O)CC[C@]2(C)C12Cc1c(O)cc3c(c1O2)CN(C(CCC(=O)O)C(=O)O)C3=O (stereo not given in full),inactive,inactive,inactive,inactive,inactive,,,,
CC(C)C1CCC(CO)=CC1/C=C(\CO)C(=O)OCC1(O)CCC(C(C)C)C2C=C(C(=O)O)COC(=O)C21 (stereo not given),inactive,inactive,inactive,inactive,inactive,,,,
CC(C)[C@@H](C(=O)O)N1Cc2c(cc(O)c3c2O[C@]2(C3)[C@H](C)CCC3C(C)(C)[C@H](O)[C@H](O)C[C@@]32C)C1=O (stereo not given in full),inactive,inactive,inactive,inactive,inactive,,,,
CC(=O)O[C@H]1[C@H](O[C@H]2CC[C@]34C[C@]35CC[C@]3(C)[C@@H]([C@@]6(C)CC[C@@H](C(C)(C)O)O6)[C@@H](O)C[C@@]3(C)[C@@H]5C[C@H](O[C@@H]3O[C@H](CO)[C@@H](O)[C@H](O)[C@H]3O)[C@H]4C2(C)C)OC[C@@H](OC(C)=O)[C@@H]1O,inactive,inactive,inactive,inactive,inactive,,,,
C[C@@H]1O[C@@H](O[C@@H]2\C=C/C=C\C=C/C=C\C[C@H](C)OC(=O)/C=C\[C@H]3O[C@@H]3C[C@H](O)C[C@]3(O)C[C@@H](O)[C@@H](C(=O)O)[C@H](C2)O3)[C@H](O)[C@H](N)[C@@H]1O,inactive,inactive,inactive,inactive,inactive,,,,
